# According to article PMC4336329 (PLoS ONE, 2015):
# Out of some 310,000 compounds screened, about 14,000 (4.5%) showed an effect of 50% or more. The effect is printed as a negative number. The list comes from a sample in which strong results are over-represented; it also holds similar structures and randomly drawn compounds.
# Target: human ether-à-go-go-related gene (hERG) potassium channel (human, UniProt Q12809)
# Assay: primary screen, population patch clamp on CHO cells stably expressing hERG; higher = less effect of the substance
# 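Further: peak tail current of the secondary pulse compared with the same well before compound.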
# Sequence of human ether-à-go-go-related gene (hERG) potassium channel (Q12809 whole entry, looked up): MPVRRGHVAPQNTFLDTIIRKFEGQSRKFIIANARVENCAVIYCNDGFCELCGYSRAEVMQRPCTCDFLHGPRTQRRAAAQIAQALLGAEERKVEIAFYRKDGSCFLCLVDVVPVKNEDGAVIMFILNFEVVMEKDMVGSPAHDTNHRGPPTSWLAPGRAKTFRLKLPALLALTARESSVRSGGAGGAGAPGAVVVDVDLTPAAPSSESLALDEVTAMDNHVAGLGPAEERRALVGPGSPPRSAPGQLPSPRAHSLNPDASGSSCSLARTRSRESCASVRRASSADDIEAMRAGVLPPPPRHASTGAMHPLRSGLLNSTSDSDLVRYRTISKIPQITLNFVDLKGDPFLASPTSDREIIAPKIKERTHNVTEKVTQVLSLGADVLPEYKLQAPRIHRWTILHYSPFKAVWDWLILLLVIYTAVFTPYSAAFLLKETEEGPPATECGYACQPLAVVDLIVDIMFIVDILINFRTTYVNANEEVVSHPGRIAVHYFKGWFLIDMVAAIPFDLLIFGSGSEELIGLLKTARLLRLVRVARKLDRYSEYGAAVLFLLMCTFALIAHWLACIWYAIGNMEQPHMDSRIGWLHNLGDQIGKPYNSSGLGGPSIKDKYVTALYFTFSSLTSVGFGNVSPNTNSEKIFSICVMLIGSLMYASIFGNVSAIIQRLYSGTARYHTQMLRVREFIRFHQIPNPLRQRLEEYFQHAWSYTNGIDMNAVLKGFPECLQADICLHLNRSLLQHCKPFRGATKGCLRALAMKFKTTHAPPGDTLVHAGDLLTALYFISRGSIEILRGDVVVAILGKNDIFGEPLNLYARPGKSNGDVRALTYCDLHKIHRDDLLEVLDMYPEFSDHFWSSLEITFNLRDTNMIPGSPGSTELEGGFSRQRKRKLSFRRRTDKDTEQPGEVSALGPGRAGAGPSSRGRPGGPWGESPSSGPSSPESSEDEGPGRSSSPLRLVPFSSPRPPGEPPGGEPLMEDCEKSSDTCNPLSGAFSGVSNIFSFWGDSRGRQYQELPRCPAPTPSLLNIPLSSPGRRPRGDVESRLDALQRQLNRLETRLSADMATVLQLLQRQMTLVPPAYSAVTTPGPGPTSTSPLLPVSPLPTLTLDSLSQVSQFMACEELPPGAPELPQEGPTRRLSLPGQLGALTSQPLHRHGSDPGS
row,SMILES,"hERG current change (%, negative = inhibition) at 10uM [%]"
1,COc1ccc(NC(=O)CN(C)CC(=O)Nc2sc3c(c2C(N)=O)CCC3)cc1,-79
2,CN1CCCN(C(=O)c2cc(-c3ccc(Cl)c(Cl)c3Cl)nc3ccccc23)CC1.Cl,-69
3,Cc1cccc(-n2ncc3c(NCc4ccccc4)ncnc32)c1,12
4,O=C(Nc1cccc(S(=O)(=O)N2CCOCC2)c1)C(c1ccccc1)N1CCCCC1 (stereo not shown),-37.9
5,CC(C)Cc1nc2oc3c(NCC(C)O)ncnc3c2c2c1CCCC2 (stereo not shown),-7.54
6,COC(=O)C(NC(=O)c1ccc(OC)cc1)(Nc1ncc(S(=O)(=O)c2ccc([N+](=O)[O-])cc2)s1)C(F)(F)F (stereo not shown),-5.41
7,CCOC(=O)C1CCCN(Cc2ccc(OC)cc2OC)C1 (stereo not shown),-52.7
8,COc1ccc(C(=O)Nc2ccc3c(c2)nc(CN2CCN(C(C)=O)CC2)n3C)cc1,-0.777
9,O=C(CN1CCN(S(=O)(=O)c2ccc(Cl)cc2)CC1)NCC1(N2CCOCC2)CCCCC1,-39.3
10,COc1ccc(C(C(O)C(=O)c2c[nH]c3ccccc23)N2CCN(c3ccc(OC)cc3)CC2)cc1 (stereo not shown),-7.36
11,CC[n+]1c(/C=C/c2ccc(OC(C)=O)c(OC)c2)ccc2ccccc21.[I-],-4.85
12,C=Cn1cc[n+](CC(=O)c2ccc(-c3ccccc3)cc2)c1.[Br-],7.91
13,CCC(=O)NN1CCN(c2ccncc2S(=O)(=O)N2CCCCC2)CC1,5.14
14,CCN(CC)CCCN=Cc1c(O)n(-c2ccccc2C)c(=O)c2ccccc12,-52.8
15,O=C(c1ccco1)N1CCN(c2c([N+](=O)[O-])nn(-c3ccc(Cl)cc3)[n+]2[O-])CC1,-57.2
16,COc1ccc(CNc2ccc(Cl)cc2)cc1Cn1ccnc1,-20.3
17,CC(C)CNC(=O)COC(=O)CCC(=O)c1ccc(F)cc1,6.45
18,O=C(Cc1ccc(Cl)cc1)NCCc1c[nH]c2ccccc12,-19.8
19,CN1CCN(CCCNC(=O)Cn2nc(-c3ccccc3)ccc2=O)CC1,14.1
20,COCCCN(C(=O)c1cc(C)oc1C)c1c(N)n(CC(C)C)c(=O)[nH]c1=O,7.78

row,SMILES,"hERG current change (%, negative = inhibition) at 10uM [%]"
1,COC(=O)c1ccc(NC(=O)CCN2CCN(CCC(=O)Nc3ccc(C(=O)OC)cc3)CC2)cc1,-15.4
2,CC(C)CCN1CCN(Cc2ccc(C(F)(F)F)cc2)CC1CCO (stereo not shown),-58.1
3,CN(C)CCCN(C(=O)c1ccco1)c1nc2ccc(Br)cc2s1.Cl,-71.8
4,CCOC(=O)C1=C(COC(=O)CC(C)c2ccccc2)NC(=O)NC1C (stereo not shown),-17.8
5,COc1cccc(CN(C)CC(=O)NCc2ccccc2Cl)c1OC,-7.66
6,Cc1ccc2nc(NCc3ccc(F)cc3)c3nncn3c2c1,2.23
7,O=C(c1cccc([N+](=O)[O-])c1)N1CCN(S(=O)(=O)/C=C/c2ccccc2)CC1,-64.3
8,CC(=O)n1c(=O)c2ccccc2c(=O)n1-c1ccccc1,3.89
9,Cc1cc(NC(=O)C2CC(=O)N(c3ccccc3Cl)C2)no1 (stereo not shown),14.6
10,Cc1oc(-c2cc(F)cc(F)c2)nc1CN1CCN(C(=O)c2ccco2)CC1,-40.5
11,Cc1ccc(NC(=O)[C@H](Cc2c[nH]c3ccccc23)NC(=O)[C@@H]2Cc3ccccc3CN2)c(C)c1,-30.1
12,CCOC(=O)CN1CC23C=CC(O2)C(C(=O)Nc2ccc(C(C)=O)cc2)C3C1=O (stereo not shown),4.98
13,O=C1CCCN1CC(=O)N1CCCC(N2CCN(c3cccc(Cl)c3)CC2)C1 (stereo not shown),8.15
14,CN(Cc1ccccc1)C(=O)C1CCCN(c2ncnc3c2nc2n3CCCCC2)C1 (stereo not shown),-66
15,COc1ccc(Cl)cc1NC(=O)CSc1nc2sccc2c(=O)[nH]1,25.2
16,COc1cc(/C=N/NC(=S)NCCc2ccccc2)cc(OC)c1OC,8.26
17,Cc1ccc(-c2nn(-c3ccccc3)cc2CO)o1,-0.28
18,CCN(C(=S)NCCOC)c1cccc2ccccc12,8.8
19,O=C(NCc1ccccc1Cl)C1CCN(S(=O)(=O)N2CCCCC2)CC1,1.33
20,O=C1CCC(=O)N1CC(O)COc1ccccc1 (stereo not shown),4.87

row,SMILES,"hERG current change (%, negative = inhibition) at 10uM [%]"
1,COc1ccc(-c2nnnn2C)cc1S(=O)(=O)Nc1ccc(C)cc1C,-7.53
2,CN(C(=O)CN1C(=O)C2C3CC(C(Br)C3Br)C2C1=O)C1CCCCC1 (stereo not shown),-8.93
3,COc1ccc(OC(=O)c2cn(C)nc2C(F)(F)F)cc1,-1.05
4,O=C(Nc1ccccc1N1CCN(C(=O)c2ccc(Cl)cc2)CC1)c1cc(Br)ccc1Cl,-67.7
5,Cc1cccc(NC(=O)COC(=O)CCCC2=NS(=O)(=O)c3ccccc3N2)c1,10.7
6,CCOc1ccc(N2CC(C(=O)NCCCc3ccccc3)CC2=O)cc1 (stereo not shown),-51.2
7,c1ccc(NC2=NCCN2CCC2CCCC2)cc1,-24
8,Cc1cccc(Nc2nc3c(S(=O)(=O)c4ccccc4)nnn3c3ccccc23)c1C,12.6
9,Cc1ccc(C2=NN(C(=O)c3ccccc3F)C(c3ccccc3F)C2)cc1 (stereo not shown),19
10,COc1cccc(CN2CCN(Cc3cccc(F)c3)CC2)c1.O=C(O)C(=O)O,-6.47
11,COC(=O)CCSCC(=O)Nc1cc(C)on1,-14.4
12,N#Cc1c(NC(=O)CSc2nnc(-c3ccncc3)n2CC2CCCO2)sc2c1CCCC2 (stereo not shown),-40.7
13,O=C(CN1CCC(n2nnc3cc(F)ccc32)CC1)NCCc1ccccc1,-41.5
14,COc1ccc(-n2ncc3c2CC(C)(C)CC3NC(=O)c2ocnc2C)cc1 (stereo not shown),-53.5
15,CCC1Sc2ccc(S(=O)(=O)CCC(=O)NC3CCCCCC3)cc2NC1=O (stereo not shown),16.1
16,COC(=O)Cc1ccc(NC(=O)c2ccc3c(c2)C(=O)N(Cc2cccnc2)C3=O)cc1,5.83
17,CC[C@@H]1C(=O)OC[C@@H]1CC1=CN=C[NH+]1C.O=[N+]([O-])[O-],15.7
18,Cc1nn(C)c(C)c1CCC(=O)N1CCCC(N2CCN(c3ccc(F)cc3)CC2)C1 (stereo not shown),-12.5
